Hits are enriched below; roughly 12% of the tested compounds scored in any of these assays.
SARS PLpro yeast = SARS-CoV PLP inhibition in yeast; S. cerevisiae expressing SARS-CoV PLpro, growth rescue; Potency, µM (series often up to 32.9 µM), for inactives: at the highest dose activity, positive = growth rescue, most hits filed as activators; 330,000 tested, 0.19% active; AID 485353; note: potency is the fitted concentration of half-maximal effect; 0% is about no effect; nearly all actives have a fitted effect of over 55% in size
CHX counter = counter-screen for Shiga toxin inhibitors: cycloheximide protein synthesis inhibition; max response, %; 300,000 tested, 12% active; AID 2314; cell reporter, cycloheximide protein synthesis inhibition counterscreen; in the data active = max response mostly above about 13%, no sharp cut-off; inactive = mostly below about 14%; note: read at 38.3 µM for the half of the compounds with a filed dose; 0% is about no effect
Shiga toxin inh = Shiga toxin inhibition; 290,000 tested, 9.2% active; inhibition, % at 38.7 µM; Vero cells, Shiga toxin protein synthesis inhibition reporter; in the data active = inhibition mostly above about 28%, no sharp cut-off; inactive = mostly below about 43%; note: 0% is about no effect
NS1 inh = influenza NS1 inhibition | Potency, µM (highest dose often 46.1 µM), for inactives: at the highest dose activity, positive = more growth | 270,000 tested, 0.4% active | AID 2326; note: potency is the fitted concentration of half-maximal effect; actives are rising curves; nearly all actives have a fitted effect of over 50% in size
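OD600 was taken as the measure of yeast growth restored by compound in an NS1-expressing S. cerevisiae strain. Cells had been washed out of glucose medium and diluted 1:100 into galactose -URA medium, pH 6.0.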
* = called active by the depositor. Unless noted, calls come from the whole dose curve.

Results for Fc1ccc(/C=N/Nc2ccccn2)cc1 ?
SARS PLpro yeast: -3%; CHX counter: 62*; Shiga toxin inh: 68*; NS1 inh: 21%

What do the screens show for `COc1ccc(-c2csc(-n3ncc(-c4ccccn4)c3N)n2)cc1`?
SARS PLpro yeast: 0%; CHX counter: 12; Shiga toxin inh: 14

What do the screens show for `Cc1nnc(SC(C)C(=O)Nc2ccc3c(c2)OCCO3)s1` (centres undefined)?
SARS PLpro yeast: -6%; CHX counter: 8; Shiga toxin inh: -7; NS1 inh: -7%

Results for CC(=O)Cc1nsc(NC(=O)c2cccc(F)c2)n1 ?
SARS PLpro yeast: -1%; CHX counter: 41*; Shiga toxin inh: 72*

Results for O=C(CNc1ccccc1)N/N=C/c1ccc2c(c1)OCCO2 ?
SARS PLpro yeast: -21%; CHX counter: 34*; Shiga toxin inh: 48*; NS1 inh: 3%

Results for O=C(CSc1nc2ccccc2n1CCc1ccccc1)N1CCOCC1 ?
SARS PLpro yeast: -14%; CHX counter: -2; Shiga toxin inh: -17; NS1 inh: -11%

How did Cc1ccc(S(=O)(=O)N(C)CC(=O)OCc2nnc(-c3ccccc3)o2)cc1 do in these assays?
SARS PLpro yeast: -11%; CHX counter: 8; Shiga toxin inh: 33; NS1 inh: -157%

How did CSC1=NC(C)(C)C=C(/C=C/c2ccc(Cl)cc2Cl)N1 do in these assays?
SARS PLpro yeast: 1%; CHX counter: 15; Shiga toxin inh: 33

Results for Clc1cccc(NCc2cn3cccnc3n2)c1 ?
SARS PLpro yeast: -8%; CHX counter: 27*; Shiga toxin inh: 18; NS1 inh: 1%

What do the screens show for `CN(c1ccccc1)S(=O)(=O)c1cccc(C(=O)NCCCN2CCCC2=O)c1`?
SARS PLpro yeast: 5%

Results for CCNc1nc2ccccc2[nH]1 ?
SARS PLpro yeast: -7%; CHX counter: 5; Shiga toxin inh: -10; NS1 inh: 0%

Results for Cc1ccc(S(=O)(=O)NCC(=O)OC(C)C(=O)NC(=O)NC2CCCCC2)cc1C (centres undefined) ?
SARS PLpro yeast: 4%

How did CN(C)c1ccc(N=Cc2cccn2C)cc1 do in these assays?
SARS PLpro yeast: -8%; CHX counter: 85*; Shiga toxin inh: 107*; NS1 inh: -10%

What do the screens show for `COCCSc1nnc(NC(=O)c2ccc(NC(=O)C(C)C)cc2)s1`?
SARS PLpro yeast: 0%; CHX counter: 0; Shiga toxin inh: -20; NS1 inh: 1%

What do the screens show for `Cc1ccc(S(=O)(=O)N(C)c2ccccc2C(=O)Nc2c(F)cccc2F)cc1`?
SARS PLpro yeast: -3%; CHX counter: 2; Shiga toxin inh: -11; NS1 inh: -3%

Results for COc1cccc(NC(=O)Nc2cc(C(=O)NCC3CCCO3)ccc2N2CC3CC(C2)c2cccc(=O)n2C3)c1 (centres undefined) ?
SARS PLpro yeast: -2%; CHX counter: -5; Shiga toxin inh: 9; NS1 inh: -10%

What do the screens show for `O=C(O)/C=C/C(=O)NNC(=O)c1ccccc1Br`?
SARS PLpro yeast: 1%; CHX counter: 11; Shiga toxin inh: 22; NS1 inh: -7%

How did O=C(COc1ccc(Br)cc1)N1CCN(Cc2c[nH]c3ccccc23)CC1 do in these assays?
SARS PLpro yeast: 5%; CHX counter: -3; Shiga toxin inh: -12; NS1 inh: -4%

Results for Fc1ccc(SCCc2ccccn2)cc1 ?
SARS PLpro yeast: 1%; CHX counter: 52*; Shiga toxin inh: 72*; NS1 inh: 2%

How did Cn1ccnc1SCC(=O)Nc1ccccc1 do in these assays?
SARS PLpro yeast: -16%; CHX counter: -3; Shiga toxin inh: 30; NS1 inh: -1%

How did Cc1cnc(C(=O)NCCc2ccc(Cl)cc2)cn1 do in these assays?
SARS PLpro yeast: -4%; CHX counter: 55*; Shiga toxin inh: 73*; NS1 inh: -5%

Results for COc1cccc(CNC(=O)C2Cc3cc(S(=O)(=O)N4CCCC4)ccc3N2C(C)=O)c1OC (centres undefined) ?
SARS PLpro yeast: 4%; CHX counter: -3; Shiga toxin inh: 13; NS1 inh: -5%

Results for O=C(O)C1C2C=CC(C2)C1C(=O)Nc1ccc2c(c1)OCCO2 (centres undefined) ?
SARS PLpro yeast: -2%; CHX counter: 80*; Shiga toxin inh: 113*; NS1 inh: 4%

How did COc1ccc2oc(-c3ccccc3)c(C(N)=O)c2c1 do in these assays?
SARS PLpro yeast: 3%; CHX counter: 28*; Shiga toxin inh: 34; NS1 inh: -59%

What do the screens show for `C/C(CC(=O)Nc1cccnc1)=N\NC(=O)C(=O)Nc1cccc(C)c1`?
SARS PLpro yeast: -12%; CHX counter: -2; Shiga toxin inh: 23; NS1 inh: 8%

Results for Cc1ccc(NC(=O)CN(C)C(=O)/C=C/c2cccs2)cc1 ?
SARS PLpro yeast: -3%; CHX counter: 9.6*; Shiga toxin inh: -3; NS1 inh: 2%

How did O=[N+]([O-])c1cccc(-c2csc(N/N=C/c3cccc(O)c3)n2)c1 do in these assays?
SARS PLpro yeast: 0%; CHX counter: 28*; Shiga toxin inh: 105*

How did O=C(NNc1nc2cc3c(cc2s1)OCCO3)c1ccc(F)cc1 do in these assays?
SARS PLpro yeast: 4%; CHX counter: 33*; Shiga toxin inh: 46

What do the screens show for `CN1CCN(CC(=O)Nc2nc(-c3c[nH]c4ccccc34)cs2)CC1`?
SARS PLpro yeast: 1%; CHX counter: 22*; Shiga toxin inh: 62*

What do the screens show for `CC(C)CCOc1ccc(C2CC(=O)N(C)C2=O)cc1` (centres undefined)?
SARS PLpro yeast: -1%; CHX counter: 21*; Shiga toxin inh: 33; NS1 inh: 6%

Results for Cc1cccc(-c2nc(CS(=O)CC(=O)NC3CCCC3)c(C)o2)c1 (centres undefined) ?
SARS PLpro yeast: 1%; CHX counter: -7; Shiga toxin inh: -6; NS1 inh: inconclusive

Results for Cc1ccc(F)cc1CNC(=O)C1CCC(=O)N(CCCN2CCCC2=O)C1 (centres undefined) ?
SARS PLpro yeast: -5%; CHX counter: 22*; Shiga toxin inh: 18; NS1 inh: 2%

What do the screens show for `O=C(O)c1cc(-c2ccc(-c3ccc(-c4cc(C(=O)O)c5cc(Cl)ccc5n4)cc3)cc2)nc2ccc(Cl)cc12`?
NS1 inh: 8%

Results for O=C(NC1CC1)c1cc2cc3ccccc3nc2s1 ?
SARS PLpro yeast: 15%; CHX counter: 41*; Shiga toxin inh: 99*; NS1 inh: 5%

What do the screens show for `COc1cc(Cl)ccc1OCc1cc(C(=O)N2CCN(c3ccccn3)CC2)no1`?
SARS PLpro yeast: -9%; CHX counter: 12; Shiga toxin inh: 17; NS1 inh: -35%

Results for CSc1cccc(NC(C)=O)c1 ?
SARS PLpro yeast: 9%; CHX counter: -1; Shiga toxin inh: 6; NS1 inh: -11%

Results for O=C(Nc1sc2c(c1C(=O)O)CCCCC2)c1ccccc1F ?
SARS PLpro yeast: -4%; CHX counter: 41*; Shiga toxin inh: 109*

Results for c1ccc(CCC2CCCCN2Cc2cn[nH]c2-c2cc3ccccc3o2)nc1 (centres undefined) ?
SARS PLpro yeast: 0%; CHX counter: -2; Shiga toxin inh: -6; NS1 inh: 3%

Assay outcomes from PubChem BioAssay.
